Assay results: PubChem BioAssay AID504333 (National Center for Advancing Translational Sciences (NCATS), 2011)
In all, about 360,000 compounds went through this assay and about 16,000 (4.4%) were called active. Where a call stands in place of a potency, no number is given. Inconclusive results (about 9%) are left out. The sample holds actives, similar compounds and a random draw of the others, so the mix is not that of the screen. Calls follow the shape of the dose curve; as a rule, active = well fitted inhibition curve with a large enough effect; inconclusive = small, poorly fitted or top-dose-only effect; inactive = no such curve, though single readings can be large or run the other way.

Biological target: Bromodomain adjacent to zinc finger domain protein 2B (Homo sapiens) (UniProt Q9UIF8)
Sequence (Q9UIF8 whole entry, looked up, the tested form may be a part): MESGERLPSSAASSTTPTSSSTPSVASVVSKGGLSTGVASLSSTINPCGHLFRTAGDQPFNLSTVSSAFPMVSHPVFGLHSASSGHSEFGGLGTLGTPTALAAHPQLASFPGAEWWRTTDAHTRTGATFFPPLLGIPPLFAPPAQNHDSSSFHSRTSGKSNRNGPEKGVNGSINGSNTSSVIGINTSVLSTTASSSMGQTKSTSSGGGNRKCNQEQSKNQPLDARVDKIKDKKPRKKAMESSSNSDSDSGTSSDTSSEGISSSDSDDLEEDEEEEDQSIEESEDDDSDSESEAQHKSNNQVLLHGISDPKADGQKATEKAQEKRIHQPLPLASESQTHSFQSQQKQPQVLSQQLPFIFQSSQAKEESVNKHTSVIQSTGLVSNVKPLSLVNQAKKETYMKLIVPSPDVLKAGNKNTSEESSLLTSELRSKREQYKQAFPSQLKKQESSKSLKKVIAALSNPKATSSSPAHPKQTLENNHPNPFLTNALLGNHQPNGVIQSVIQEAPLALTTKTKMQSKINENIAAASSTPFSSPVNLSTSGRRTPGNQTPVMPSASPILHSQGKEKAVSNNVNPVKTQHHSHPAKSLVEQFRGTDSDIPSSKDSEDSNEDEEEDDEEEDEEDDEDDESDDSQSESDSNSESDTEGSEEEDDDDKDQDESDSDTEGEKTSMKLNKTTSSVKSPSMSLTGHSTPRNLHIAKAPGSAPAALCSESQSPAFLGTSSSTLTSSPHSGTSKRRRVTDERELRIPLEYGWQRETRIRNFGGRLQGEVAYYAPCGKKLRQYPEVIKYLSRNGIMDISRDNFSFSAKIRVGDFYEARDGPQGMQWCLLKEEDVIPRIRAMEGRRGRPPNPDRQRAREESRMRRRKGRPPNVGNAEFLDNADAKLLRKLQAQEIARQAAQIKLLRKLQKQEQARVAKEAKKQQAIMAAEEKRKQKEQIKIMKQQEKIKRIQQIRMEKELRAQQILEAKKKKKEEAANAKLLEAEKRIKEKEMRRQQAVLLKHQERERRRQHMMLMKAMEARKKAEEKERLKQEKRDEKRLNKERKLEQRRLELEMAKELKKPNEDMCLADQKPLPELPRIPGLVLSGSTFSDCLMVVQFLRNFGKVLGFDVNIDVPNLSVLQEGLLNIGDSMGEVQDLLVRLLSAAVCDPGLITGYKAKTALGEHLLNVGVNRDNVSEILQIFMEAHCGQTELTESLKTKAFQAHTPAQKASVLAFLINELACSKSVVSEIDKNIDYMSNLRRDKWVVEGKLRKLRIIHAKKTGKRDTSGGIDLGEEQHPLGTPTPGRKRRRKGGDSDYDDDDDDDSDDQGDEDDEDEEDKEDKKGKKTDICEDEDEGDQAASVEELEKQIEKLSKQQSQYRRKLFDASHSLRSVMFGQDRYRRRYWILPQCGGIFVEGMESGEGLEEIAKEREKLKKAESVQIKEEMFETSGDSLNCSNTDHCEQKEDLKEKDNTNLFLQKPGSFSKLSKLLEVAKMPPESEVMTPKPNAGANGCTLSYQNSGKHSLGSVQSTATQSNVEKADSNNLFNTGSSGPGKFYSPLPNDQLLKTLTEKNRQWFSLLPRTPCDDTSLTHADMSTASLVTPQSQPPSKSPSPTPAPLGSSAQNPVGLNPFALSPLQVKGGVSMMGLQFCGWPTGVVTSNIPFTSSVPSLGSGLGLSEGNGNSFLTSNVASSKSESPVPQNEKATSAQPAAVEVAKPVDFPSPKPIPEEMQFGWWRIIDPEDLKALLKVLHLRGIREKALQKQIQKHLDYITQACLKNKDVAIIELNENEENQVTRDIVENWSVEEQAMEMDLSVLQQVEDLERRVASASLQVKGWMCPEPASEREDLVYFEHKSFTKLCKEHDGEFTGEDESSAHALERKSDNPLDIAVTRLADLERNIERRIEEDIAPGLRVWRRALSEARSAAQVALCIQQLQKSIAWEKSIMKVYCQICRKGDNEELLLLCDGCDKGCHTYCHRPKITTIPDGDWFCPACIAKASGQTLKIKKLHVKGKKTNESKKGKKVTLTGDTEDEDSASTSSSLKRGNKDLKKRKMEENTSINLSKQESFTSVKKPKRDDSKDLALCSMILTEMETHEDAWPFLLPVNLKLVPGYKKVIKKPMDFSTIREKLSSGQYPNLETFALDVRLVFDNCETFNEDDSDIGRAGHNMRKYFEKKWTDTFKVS
Experiment: qHTS Assay for Inhibitors of BAZ2B; also: nearly all actives have a fitted effect of over 60% in size
Details: AlphaScreen BAZ2B-H3K14Ac peptide displacement; series mostly up to 114 µM
In short: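 Protein-peptide AlphaScreen: BAZ2B 50 nM, b-H3K14Ac 50 nM, 1x PBS pH 7.4 + 0.01% Tween-20. Preincubation 30 min RT; cpd 30 min RT (top 110 uM); beads 20 min RT, light-protected.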
Potency is read from the fitted curve at half-maximal effect.

Row | Compound | Potency
1 | C[C@]1(C(=O)NCCc2c[nH]c3ccccc23)C=C[C@@H](Cc2ccccc2)N1C(=O)c1ccccc1 | 79.4 µM (active)
2 | COc1cccc2sc(NNC(=O)c3nc4ccccc4s3)nc12 | 35.5 µM (active)
3 | Cc1cccc(-n2cnc(C(=O)Nc3cccnc3)c2)n1 | inactive
4 | CCCCOC(=O)CSc1ncnc2sc3c(c12)CCC(C)C3 (stereo unspecified) | inactive
5 | CCOC(=O)C1Sc2[nH]c(=O)sc2C(c2ccc(Cl)cc2)C1C(=O)OCC (stereo unspecified) | 50.1 µM (active)
6 | COc1ccccc1Nc1nc(N)nc(N)c1S(=O)(=O)c1ccccc1 | inactive
7 | O=C(c1cc(-c2ccco2)nc2ccccc12)N(Cc1nnc(-c2ccc(Cl)cc2)o1)C1CC1 | inactive
8 | Cc1ccc(OCCSc2nc(-c3cccs3)nc3cc(=O)[nH]n23)cc1Cl | 50.1 µM (active)
9 | O=C(CNCCC1=CCCCC1)Nc1ccccc1N1CCCCCC1 | 56.2 µM (active)
10 | COc1ccccc1C(=O)Nc1c(C(=O)N(C)Cc2ccccc2)sc2nc(C)c(Cl)c(C)c12 | inactive
11 | O=C(CCc1ccccc1)NCCc1cccs1 | inactive
12 | O=C(Nc1ccc(Br)cc1)c1cc2nc(-c3ccccc3)cc(-c3ccccc3)n2n1 | inactive
13 | CCC(=O)N1CCc2cc(CNS(=O)(=O)c3ccc(Br)s3)ccc21 | inactive
14 | Cc1ccc(Nc2ccccc2N)cc1 | 44.7 µM (active)
15 | CCn1c2c(c(=O)n3ncc(C(=O)N4CCN(c5ccccc5)CC4)c13)CN(Cc1ccc(OC)cc1)CC2 | inactive
16 | Cc1cccc(C(=O)Nc2nnc(S(=O)(=O)N3CCCCCC3)s2)c1 | inactive
17 | COc1cc(C(=O)Nc2ccc(OCc3cc(=O)n4ccc(C)cc4n3)cc2)cc(OC)c1OC | inactive
18 | O=C(O)c1ccccc1N=N/C(=N/Nc1cc(S(=O)(=O)O)ccc1O)c1ccccc1 | 11.2 µM (active)
19 | CCOC(=O)c1c(S(=O)(=O)NCC(=O)Nc2ccc(Cl)c(C(F)(F)F)c2)c(C)n(C)c1C | inactive
20 | CC(C)c1ccc(NC(=O)Cn2nnc(C(=O)NCCc3ccccc3)c2N)cc1 | inactive
21 | Cc1cc(C(=O)Nc2nnc(C3CC3)s2)c(C)s1 | inactive
22 | COc1ccccc1/C=C/C=N/NC(=O)CN1CCN(Cc2ccccc2)CC1 | inactive
23 | COc1ccccc1NC(=O)CSC1=Nc2ccccc2C2=NC(CC(=O)NCc3cccs3)C(=O)N12 (stereo unspecified) | inactive
24 | O=C(NC1CCN(Cc2ccccc2)CC1)c1ccc(Cn2c(=O)c3ccccc3n(Cc3cccc(F)c3)c2=O)cc1 | inactive
25 | COc1cccc(N2CCN(C(=O)CCCCCn3c(=O)[nH]c4ccccc4c3=O)CC2)c1 | inactive
26 | COc1ccc(Cn2ccc3nc(C)c(C(=O)Nc4ccc(C)c(F)c4)cc3c2=O)cc1 | inactive

Row | Compound | Potency
27 | CC1=C(c2ccc(C)cc2)S(=O)(=O)NC1=NCCCN1CCN(c2cc(C)ccc2C)CC1 | inactive
28 | Cc1cccc(C2C3=C(CCCC3=O)N=C3c4ccccc4C(=O)C32)c1 (stereo unspecified) | inactive
29 | CC(=O)Nc1ccc(NC(=O)c2cc3sccc3n2Cc2ccc(F)cc2)cc1 | inactive
30 | CCCN1CN=C(NS(=O)(=O)c2ccc(NC(C)=O)cc2)NC1 | inactive
31 | Cn1c(=O)c2c(nc(SCC(=O)Nc3ccc(F)cc3)n2Cc2ccc(Cl)cc2)n(C)c1=O | inactive
32 | O=C1CC(c2nnc(Cc3ccc(Cl)cc3)o2)CN1c1ccccc1 (stereo unspecified) | inactive
33 | Cc1cc(C)nc(N/N=C/c2c(CO)cnc(C)c2O)n1 | 79.4 µM (active)
34 | Cc1cnc(NC(=O)C2CCCC2)s1 | inactive
35 | CCn1cc2nc(SCc3ccccc3Cl)n(CCc3ccccc3)c(=O)c2n1 | inactive
36 | COc1ccc(-c2nc3ccccc3c(=O)n2CCc2ccc(O)cc2)cc1 | inactive
37 | Cc1ccccc1Nc1c(-c2ccccc2)nc2ncccn12 | inactive
38 | Cc1ccc(C(=O)Nc2c(C(=O)NC(C)(C)C)oc3ccccc23)cc1 | inactive
39 | COc1ccc(NC(=O)c2cnc(NS(=O)(=O)c3ccccc3)nc2)cc1 | inactive
40 | COCCNC(=O)CSc1c(C)cnc2c1c(=O)n(C)c(=O)n2C | inactive
41 | CC(C)c1ccc(C(=O)NCCCc2ccccc2)cc1 | inactive
42 | COc1ccc(-c2nnc(SCC(=O)Nc3ccccc3C)o2)cc1OC | inactive
43 | CCOC(=O)N1CCc2c(sc(NCc3cccc(F)c3)c2C(=O)Nc2ccccc2OCC)C1 | inactive
44 | CCc1nnc(SCc2nc(-c3cccc(C)c3)oc2C)c2cc3sc(C)cc3n12 | inactive
45 | CCOc1cc(/C=N/NC(=O)c2cc(-c3ccccc3)nc3ccccc23)ccc1O | inactive
46 | CC1=C(C(=O)OCc2ccc(C)cc2)C(c2ccccc2Cl)CC(=O)N1 (stereo unspecified) | inactive
47 | COc1ccc(N2CCN(c3ccc([N+](=O)[O-])cc3Cl)CC2)cc1 | 10 µM (active)
48 | O=C(CCc1ccccc1)Nc1nn[nH]n1 | 70.8 µM (active)
49 | CCc1ccc(NC(=O)c2cnc3c(-c4ccccc4)c(C)nn3c2C)cc1 | inactive
50 | COc1ccccc1Cc1nc2ccccc2nc1SCC(=O)N1CCCc2ccccc21 | inactive
51 | Cc1ccc(C)c(OCC(=O)Nc2sc3c(c2C#N)CCCC3)c1C | inactive
52 | Cc1ccc(NC(=O)CSc2nc3c([nH]c4ccccc43)c(=O)n2-c2ccccc2)c(C)c1 | inactive

Row | Compound | Potency
53 | O=C(Nc1ccccc1)c1ccco1 | inactive
54 | Cc1cc(C(=O)N/N=C/c2ccccn2)c2ccccc2n1 | inactive
55 | COc1ccc(-c2c3c(=O)n(C)c(=O)n(C)c3c3c(C)nc4ccccc4n23)cc1 | inactive
56 | O=C(C1COc2ccccc2O1)N(Cc1cccnc1)c1nc2c(F)cc(F)cc2s1 (stereo unspecified) | inactive
57 | COc1ccc(-c2nc(C)c(CCNC(=O)c3ccc(C(F)(F)F)cc3)s2)cc1OC | inactive
58 | COc1ccc(CNC(=O)Cc2coc3ccc(C(C)C)cc23)cc1 | inactive
59 | O=C(NCc1ccccc1Cl)C1CCN(S(=O)(=O)c2cccc3nonc23)CC1 | inactive
60 | CC(=O)N1CCCc2cc(S(=O)(=O)N3CCC(C(=O)NCc4ccc(F)cc4)CC3)ccc21 | inactive
61 | CC(=O)c1cc(C#N)c(SCC(=O)C(C)(C)C)nc1C | inactive
62 | COc1cc(-c2nn3c(-c4cccc(C)c4)nnc3s2)cc(OC)c1OC | inactive
63 | COC(=O)c1ccc2c(c1)N(CC(=O)Nc1ccc(C)c(C)c1)C(=O)c1ccccc1S2 | inactive
64 | O=S(=O)(c1ccc(C2CCCCC2)cc1)N1CCN(c2ccc(Cl)c(Cl)c2)CC1 | inactive
65 | CN1CCN(C2(CNC(=O)COc3ccc(C(C)(C)C)cc3)CCCCC2)CC1 | inactive
66 | Cc1ccc(COc2ccc(/C=N/NC(=O)CN3CCCCC3)cc2)cc1 | inactive
67 | COc1cccc(/C=N\NC(=O)C2=NNC(=O)C2C)c1O (stereo unspecified) | 50.1 µM (active)
68 | Cn1nnnc1SCCCNCc1ccc(Cl)cc1 | inactive
69 | Cc1cs/c(=N\N=C\c2ccc(O)cc2)n1Cc1ccco1 | 44.7 µM (active)
70 | Cc1ccc(SCC(=O)Nc2ncc(C)s2)cc1 | inactive
71 | COc1cc(NC(=O)Cn2nc(-c3ccc(C)c(C)c3)ccc2=O)cc(OC)c1 | inactive
72 | CSC(=S)N/N=C/c1c[nH]c2ccccc12 | 35.5 µM (active)
73 | CCN1C(=S)N[C@@H](c2cccc(C(F)(F)F)c2)C(C(=O)OC)=C1C | 50.1 µM (active)
74 | Nc1nnnn1/N=C/c1cccs1 | inactive
75 | NS(=O)(=O)c1ccc(NC(=O)COc2ccc(S(=O)(=O)NC3CCCCC3)cc2)cc1 | inactive
76 | Cc1cccc(-n2ccnc2SCC(=O)Nc2cccc3ccccc23)c1C | 14.1 µM (active)
77 | COc1ccc(-n2c(=O)c3c(c4cc(OC)ccc4n3C)n(Cc3cccc(C)c3)c2=O)cc1 | inactive
78 | Cc1cc(Nc2ccccc2)n(C(=O)c2ccc(N)cc2)n1 | inactive

Row | Compound | Potency
79 | COc1ccc(CCNC(=O)c2nn(C)c3c2CSc2ccccc2-3)cc1OC | inactive
80 | CCOC(=O)c1[nH]c(C)c(CCC(=O)N2CCN(c3ccccc3)CC2)c1C | inactive
81 | CCN(CC)C(=O)N(CC)Cc1ccccc1 | inactive
82 | Cc1cccc(N=Nc2c(C)[nH]n(-c3ccccc3)c2=O)c1 | 3.16 µM (active)
83 | CC1=Nc2cc(C(=O)N3CCC(C)CC3)ccc2Sc2ccc(Cl)cc21 | inactive
84 | COc1ccc(C2NC(=O)c3ccccc3N2)cc1 (stereo unspecified) | inactive
85 | COc1ccc2oc(=N)c(C(=O)Nc3ccc(Br)cc3)cc2c1 | inactive
86 | O=C(Cn1ccc(=O)[nH]c1=O)Nc1ccc(C(=O)O)c(O)c1 | inactive
87 | CCc1nc2ccc(C(=O)N3CCN(c4cc(Cl)ccc4C)CC3)cc2nc1CC | inactive
88 | Cc1ccc(NC(=S)Nc2ncccc2C)c(C)c1 | 44.7 µM (active)
89 | CCC(=O)N1CCc2cc(Br)cc(S(=O)(=O)Nc3ccc(C)cc3C)c21 | inactive
90 | COc1cccc(NC(=O)Nc2ccc3c(c2)N(C)C(=O)c2ccccc2S3)c1 | inactive
91 | CC(=O)Nc1ccc2nc(SCCOc3cc(C)cc(C)c3)sc2c1 | inactive
92 | COc1cc(C(=O)Nc2ccc(-n3c(C)nc4ccccc4c3=O)cc2)cc(OC)c1OC | inactive
93 | C=CCn1c2ccccc2c2nnc(SC(CC)C(=O)Nc3nc(C)c(C(=O)OCC)s3)nc21 (stereo unspecified) | inactive
94 | CNC(=O)C(=O)N/N=C/c1ccccn1 | 39.8 µM (active)
95 | COc1ccc(NC(=O)CSc2nnc(-c3cccs3)n2Cc2ccco2)cc1OC | inactive
96 | COc1ccc(Cn2ccnc2SCC(=O)NCc2ccco2)cc1 | inactive
97 | CCOc1cc(C)c(S(=O)(=O)NCc2ccccn2)cc1C | inactive
98 | COc1ccc(S(=O)(=O)c2c(Nc3ccc(C)cc3)sc(C(=O)c3ccc(C)cc3)c2N)cc1 | inactive
99 | CN(Cc1ccccc1)c1ncnc2onc(-c3ccc(F)cc3)c12 | inactive
100 | O=C(Nc1cccnc1)c1cc2cc(Br)ccc2oc1=O | 79.4 µM (active)
101 | COc1cc(C(=O)NCCc2csc3nc(-c4ccccc4C)nn23)cc(OC)c1OC | inactive
